# Source: PubChem
# Lassa entry inh: blocks Lassa virus binding to or entry into cells; 300,000 compounds, 1.2% hits; Lassa virus pseudotype entry inhibition, cell reporter; Potency, µM (series often up to 37.9 µM), usual class: inhibitors; AID 540256; calls by dose curve; tested in HEK293 cells; further: nearly all actives have a fitted effect of over 50% in size
# FMDV inh: antivirals against foot and mouth disease virus. FMDV antiviral cell-based qHTS. Potency, µM (top dose mostly 57.9 µM), actives largely listed as inhibitors. 410,000 compounds, 1.2% hits; calls by dose curve; tested in HEK293T cells; further: read-out not given here; nearly all actives have a fitted effect of over 45% in size
# VACV Venus inh: vaccinia inhibition (Venus reporter). Vaccinia virus Venus reporter expression, fluorescence. Potency, µM (highest dose often 36.5 µM), hits mostly inhibitors. 330,000 compounds, 0.46% hits; calls by dose curve; tested in A549 cells; further: nearly all actives have a fitted effect of over 30% in size
# HCV inhibitor: blocks hepatitis C virus; Huh7.5.1 HCVcc-Cre infection, luciferase reporter, 44 h; Potency, µM (titrated, usually from 41.8 µM), usual class: inhibitors; 340,000 compounds, 3.4% hits; AID 651820; active means well fitted inhibition curve with a large enough effect; inconclusive means small, poorly fitted or top-dose-only effect, or another doubt; inactive means no such curve, though single readings can be large or run the other way
#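 HCVcc-Cre virus at an moi near 0.5 was added right after compound to cells cultured 4 h from seeding (1,000 cells/well). Luciferase activity was determined 44 h later, 15 min after substrate addition at RT.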
# Marburg entry inh: inhibitors of Marburg virus binding or cell entry; Marburg virus pseudotyped entry inhibition, cell reporter; Potency, µM (highest dose often 37.8 µM), hits mostly inhibitors; 300,000 compounds, 1.8% hits; calls by dose curve; tested in HEK293 cells
# Vaccinia mCherry: inhibitors of vaccinia virus infection (mCherry reporter signal); Potency, µM (titrated, usually from 36.5 µM), most hits filed as inhibitors; 310,000 compounds, 0.63% hits; Vaccinia virus mCherry reporter infection, fluorescence; calls by dose curve; tested in A549 cells; further: nearly all actives have a fitted effect of over 35% in size
# Hits are given with their value; - = inactive; ? = inconclusive; . = no result given; [ ] = another dose, or the depositor's remark. Rows were chosen to be rich in hits. Some 5.3% of all compounds tested hit in one or more screens of this group.
SMILES,Lassa entry inh,FMDV inh,VACV Venus inh,HCV inhibitor,Marburg entry inh,Vaccinia mCherry
O=C(CS(=O)(=O)c1ccc(F)cc1)Nc1nnc(-c2ccccc2Cl)o1,-,-,-,-[8.37 µM],-,-
O=C(Nc1ccc2nc(SCC(=O)N3CCOCC3)sc2c1)c1ccc(Cl)cc1,?,20µM,?,.,?,?
N#CCCN1CCN(C(=S)c2ccc(-c3ccc(Cl)c(Cl)c3)o2)CC1,20µM,-,?,?,14µM,.
O=c1[nH]c2ccccc2n1C1CCN(C(CCc2ccccc2)c2nnnn2Cc2ccccc2)CC1 (centres undefined),.,35µM,11µM,.,.,?
COc1ccc(C(=O)N2CCc3[nH]nc(-c4ccccc4)c3C2)cc1,-,-,-,11µM,-,-
O=C(CSc1nnc(CNC(=O)c2ccccc2)o1)NCC1CCCO1 (centres undefined),-,-,-,-,-,-
CCOC(=O)c1c(C)[nH]c(C(=O)OCC(=O)N2c3ccccc3CC2C)c1C (centres undefined),?,?,-,10µM,?,?
COc1ccc(Nc2nc(NC(C)(C)C)nc(N3CCCC3)n2)c(OC)c1,-,?,.,5.6µM,5.2µM,.
COc1ccc(S(=O)(=O)N2CCCC(C(=O)NCc3cccnc3)C2)cc1 (centres undefined),-,-,-,-,-,-
CC(C)c1ccc(/C=C/C(=O)Nc2nncs2)cc1,8.91µM,-,-,?,?,-
NC(=S)N/N=C/c1ccc(-c2cc(Cl)ccc2Cl)o1,?,-,3.2µM,?,?,3.2µM
Fc1ccc(Nc2nccc(-c3c(-c4ccc(C(F)(F)F)cc4)nn4ncccc34)n2)cc1F,-,.,.,.,.,.
CCN(CC)S(=O)(=O)c1ccc(C(=O)Nc2nnc(-c3ccco3)o2)cc1,.,-,?,?,.,-
O=c1c2ccccc2oc2cc(C#Cc3ccccn3)ccc12,.,-,-,-,.,-
COC(=O)C1=C(C(=O)OC)[C@@H]2Nc3ccccc3[C@@]23C[C@@H](C(=O)OC)N(C(=O)N2CCNC2=O)C3=N1,.,.,.,.,-,.
O=C(c1ccccc1)N1CCN(c2ccc(NCc3ccc4c(c3)OCO4)cc2)CC1,.,?,-,11µM,-,?
Cc1cccc(N2CCN(C(=O)c3c(C)nn(Cc4ccccc4Cl)c3C)CC2)c1C,?,35µM,?,32µM,?,.
Cc1ccc(C)c(OCCCC(=O)Nc2nccs2)c1,-,-,-,13µM,-,-
CN(C)S(=O)(=O)c1cccc(NC(=O)CSc2nc3c(cc2C#N)C(=O)CC(C)(C)C3)c1,?,20µM,?,5.01µM,?,?
O=C(Nc1ccc2nc(SCC(=O)N3CCOCC3)sc2c1)c1cccc(Br)c1,-,25µM,-,.,?,-
Cc1c(/C(O)=C2/C(=O)C(=O)N(CCN3CCOCC3)C2c2ccccn2)cnn1-c1ccccc1 (centres undefined),?,1.4µM,-,-,?,-
COC(=O)c1cc(=O)c(O)c2c(O)c(O)ccc2c1,.,-,-,.,.,-
COc1ccc([N+](=O)[O-])cc1NCc1ccccc1C,?,.,-,-,-,-
CC(C)(C)c1cc(C(=O)CCN2CCOCC2)cc(C(C)(C)C)c1O,-,-,?,-,-,11µM
CC(C)N1C/C(=C/c2ccsc2)C(=O)/C(=C/c2ccsc2)C1,4µM,16µM,-,?,?,-
SMILES,Lassa entry inh,FMDV inh,VACV Venus inh,HCV inhibitor,Marburg entry inh,Vaccinia mCherry
COc1cc2sc3ccc(C#CC4(O)CCCCC4)cc3c(=O)c2cc1OC,.,-,?,?,.,-
COC(=O)N[C@@H](c1cccc(F)c1)C(C(C)=O)C(=O)OC (some centres undefined),.,.,.,.,-,.
Cc1nnnn1/C(=C\c1ccccc1)C(=O)OCC(=O)Nc1ccc(Cl)cc1F,20µM,28µM,?,?,?,-
COc1ccc(N2CCC(CNC(=O)Nc3ccc(OC)cc3OC)C2)cc1 (centres undefined),-,-,10µM,?,-,-
CNC(=O)N1c2ccccc2CCc2ccccc21,.,-,.,-,.,.
Cc1ccc(CN2CCSc3ccc(C(=O)NCc4cccnc4)cc32)cc1,.,-,.,25µM,.,.
COc1ccc(N=Nc2ccc(N)nc2N)cc1,?,-,-,-,?,?
c1ccc(-c2nnc(N3CCN(c4ccccn4)CC3)c3ccccc23)cc1,?,-,.,14µM,-,.
CCCCCOCC1CC(C/C(C)=N/NC(N)=S)C(=O)O1 (centres undefined),?,-,?,?,?,22µM
COc1ccc2oc(/C=C/N(C)C)c(C(=O)c3ccc(Cl)cc3)c2c1,?,-,.,?,20.6µM,.
CC(C)C(=O)Nc1ccc2nc(SCC(=O)N3CCc4ccccc43)sc2c1,-,35µM,-,.,-,-
Cc1ccc(NC(=O)Cc2ccccc2Cl)cc1S(=O)(=O)N(C)C,?,-,-,?,?,?
CCC(=O)N1CCc2cc(S(=O)(=O)NCCC(=O)N3CCN(c4cccc(C)c4)C(C)C3)ccc21 (centres undefined),.,?,.,14µM,.,.
COC(=O)C(NC(=O)CC(C)C)(Nc1nc2c(s1)CCCC2)C(F)(F)F (centres undefined),-,-,-,.,?,-
CCCn1c2ccc(/C(C)=N\O)cc2c2cc(/C(C)=N/O)ccc21,-,-,-,12.6µM,?,-
O=C(CN1C(=O)COc2ccc(S(=O)(=O)NC3CCCC3)cc21)Nc1ccc(Cl)cc1,-,-,-,.,.,-
CC(NC(=O)c1ccccc1F)c1nnc(SCC(=O)Nc2nnc(C3CC3)s2)n1C (centres undefined),-,-,-,-[8.37 µM],-,-
O=C(CN1CCN(C(c2ccccc2)c2ccccc2)CC1)N1N=CCC1c1ccccc1 (centres undefined),?,-,-,?,8.9µM,-
COc1ccc(N2CCN(CCCNC(=O)CN3CCN(Cc4ccccc4C)C3=O)CC2)cc1,-,-,-,11µM,-,-[1.46 µM]
O=C1c2ccccc2C(=Cc2cccnc2)c2ccccc21,.,-,-,.,.,-
COc1ccc(CN2CCN(Cc3ccc(C)cc3)CC2)c(OC)c1,-,-,-,?,10µM,-
O=C(Cc1ccsc1)Nc1ccc(S(=O)(=O)C(F)F)cc1,?,-,?,-,-,10µM
O=C(CN1CCN(c2ccccc2)CC1)N1N=CCC1c1ccccc1 (centres undefined),-,-,-,?,-,.
C#CCSc1nc(-c2cccs2)ccc1C#N,-,?,-,4.5µM,-,.
Cc1cccc(CNc2ncnc3ccc(-c4ccc(C(=O)N(C)C)cc4)cc23)c1,.,-,-,.,.,-
O=C(N/N=C/c1ccc(-c2ccccc2Cl)o1)c1ccccc1,?,-,-,13µM,?,-
OC(CNC1CCCC1)COc1ccc(-c2ccccc2)cc1 (centres undefined),-,-,-,?,?,-
COC(=O)C[C@H]1c2ccccc2[C@@H]2C(=C[C@@H](C)[C@H]3C(=O)NC(=O)[C@H]32)N1C(=O)OC,.,.,.,.,-,.
NC(=S)N=Nc1c(O)[nH]c2ccc(F)cc12,-,-,3.5µM,-,-,5µM
CC(NC(=O)c1ccc(F)cc1)C(c1cccs1)N1CCN(C)CC1 (centres undefined),-,-,-,-,-,-
